# Results: PubChem BioAssay AID1159580 (chemical genetic matrix, 2015)
# Several values for one entry are separate records, joined by “and”; a condition that tells them apart may be missing. Identical values can stand only once. Among all 5,500 compounds or so, about 2,000 (36%) were called active. Not shown: some 18% with an inconclusive outcome. No stated cut-off is given here; in the data, active means normalized growth mostly below about 0.91 (no sharp cut-off); inconclusive means no clear call, values can overlap the other calls; inactive means mostly above about 0.92. The list shows a part of the results.
# Experiment: chemical genetic growth profiling, strain panel (AID 1159580);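 further: tested at 20 µM; growth read once vehicle control cultures reached saturation at 30 °C; 1 = growth at the plate median or of vehicle wells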
# Conditions: S. cerevisiae deletion strains, growth OD
structure (smiles),measurement,setting,value
CC(=O)Nc1nnc(S(N)(=O)=O)s1,normalized growth,"locus YAL013W, strain DEP1, stronger effect = lower value",0.987 (inactive)
same,normalized growth,"locus YAL021C, strain ccr4, stronger effect = lower value",1 (inactive)
same,normalized growth,"locus YAL026C, strain drs2, stronger effect = lower value",1 (inactive)
same,normalized growth,"locus YAL030W, strain snc1, stronger effect = lower value",1.02 (inactive)
same,normalized growth,"locus YAL040C, strain CLN3, stronger effect = lower value",0.992 (inactive)
same,normalized growth,"locus YBL061C, strain skt5, stronger effect = lower value",1.01 (inactive)
same,normalized growth,"locus YBR009C, strain hhf1, stronger effect = lower value",0.991 (inactive)
same,normalized growth,"locus YBR021W, strain FUR4, stronger effect = lower value",0.944 (inactive)
same,normalized growth,"locus YBR023C, strain chs3, stronger effect = lower value",1.01 (inactive)
same,normalized growth,"locus YBR171W, strain sec66, stronger effect = lower value",1.02 (inactive)
same,normalized growth,"locus YBR229C, strain ROT2, stronger effect = lower value",0.95 (inactive)
same,normalized growth,"locus YBR231C, strain swc5, stronger effect = lower value",1.01 (inactive)
same,normalized growth,"locus YBR279W, strain paf1, stronger effect = lower value",1.01 (inactive)
same,normalized growth,"locus YCL011C, strain gbp2, stronger effect = lower value",1.02 (inactive)
same,normalized growth,"locus YCL016C, strain dcc1, stronger effect = lower value",1 (inactive)
same,normalized growth,"locus YCL029C, strain bik1, stronger effect = lower value",0.987 (inactive)
same,normalized growth,"locus YCL061C, strain MRC1 (second series), stronger effect = lower value",0.999 (inactive)
same,normalized growth,"locus YCL069W, strain vba3, stronger effect = lower value",1.02 (inactive)
same,normalized growth,"locus YCR088W, strain abp1, stronger effect = lower value",1.01 (inactive)
same,normalized growth,"locus YDL005C, strain med2, stronger effect = lower value",0.997 (inactive)
same,normalized growth,"locus YDL035C, strain GPR1, stronger effect = lower value",0.538 (active)
same,normalized growth,"locus YDL040C, strain nat1, stronger effect = lower value",1.01 (inactive)
same,normalized growth,"locus YDL074C, strain BRE1, stronger effect = lower value",0.709 (active)
same,normalized growth,"locus YDL101C, strain DUN1, stronger effect = lower value",0.878 (active)
same,normalized growth,"locus YDL134C, strain PPH21, stronger effect = lower value",0.621 (active)
same,normalized growth,"locus YDL185W, strain tfp1, stronger effect = lower value",0.998 (inactive)
same,normalized growth,"locus YDL192W, strain arf1, stronger effect = lower value",0.915 (active)
same,normalized growth,"locus YDR001C, strain nth1, stronger effect = lower value",1.01 (inactive)
same,normalized growth,"locus YDR069C, strain doa4, stronger effect = lower value",1.01 (inactive)
same,normalized growth,"locus YDR101C, strain arx1, stronger effect = lower value",0.998 (inactive)
same,normalized growth,"locus YDR137W, strain rgp1, stronger effect = lower value",1 (inactive)
same,normalized growth,"locus YDR159W, strain sac3, stronger effect = lower value",0.99 (inactive)
same,normalized growth,"locus YDR162C, strain NBP2, stronger effect = lower value",0.126 (active)
same,normalized growth,"locus YDR195W, strain ref2",1.01 (inactive)
same,normalized growth,"locus YDR297W, strain sur2, stronger effect = lower value",1.01 (inactive)
same,normalized growth,"locus YDR318W, strain mcm21, stronger effect = lower value",0.917 (active)
same,normalized growth,"locus YDR334W, strain swr1, stronger effect = lower value",1.01 (inactive)
same,normalized growth,"locus YDR335W, strain msn5, stronger effect = lower value",1 (inactive)
same,normalized growth,"locus YDR388W, stronger effect = lower value",0.959 (inactive)
same,normalized growth,"locus YDR392W, strain spt3, stronger effect = lower value",1 (inactive)
same,normalized growth,"locus YDR502C, strain sam2, stronger effect = lower value",0.943 (inactive)
same,normalized growth,"locus YEL003W, strain gim4, stronger effect = lower value",1.01 (inactive)
same,normalized growth,"locus YEL037C, strain rad23, stronger effect = lower value",1.02 (inactive)
same,normalized growth,"locus YEL061C, strain CIN8 (second series), stronger effect = lower value",1.02 (inactive)
same,normalized growth,"locus YEL061C, strain CIN8, stronger effect = lower value",0.728 (active)
same,normalized growth,"locus YER002W, strain NOP16, stronger effect = lower value",1.03 (inactive)
same,normalized growth,"locus YER015W, strain faa2, stronger effect = lower value",0.997 (inactive)
same,normalized growth,"locus YER016W, strain bim1, stronger effect = lower value",0.99 (inactive)
same,normalized growth,"locus YER110C, stronger effect = lower value",1.01 (inactive)
same,normalized growth,"locus YER111C, strain swi4, stronger effect = lower value",1.01 (inactive)
same,normalized growth,"locus YER155C, strain BEM2 (second series), stronger effect = lower value",1.03 (inactive)
same,normalized growth,"locus YER155C, strain BEM2, stronger effect = lower value",1.01 (inactive)
same,normalized growth,"locus YER167W, strain BCK2, stronger effect = lower value",0.748 (active)
same,normalized growth,"locus YFR010W, strain ubp6, stronger effect = lower value",1.03 (inactive)
same,normalized growth,"locus YGL078C, strain dbp3, stronger effect = lower value",1 (inactive)
same,normalized growth,"locus YGL086W, strain mad1, stronger effect = lower value",0.864 (active)
same,normalized growth,"locus YGL167C, strain pmr1, stronger effect = lower value",1.01 (inactive)
same,normalized growth,"locus YGL173C, strain kem1, stronger effect = lower value",1.02 (inactive)
same,normalized growth,"locus YGL227W, strain vid30, stronger effect = lower value",1.01 (inactive)
same,normalized growth,"locus YGL240W, strain doc1, stronger effect = lower value",1.01 (inactive)
same,normalized growth,"locus YGL248W, strain PDE1, stronger effect = lower value",0.585 (active)
same,normalized growth,"locus YGL253W, strain hxk2, stronger effect = lower value",1.01 (inactive)
same,normalized growth,"locus YGR078C, strain PAC10, stronger effect = lower value",0.477 (active)
same,normalized growth,"locus YGR135W, strain pre9, stronger effect = lower value",0.81 (active)
same,normalized growth,"locus YGR252W, strain gcn5, stronger effect = lower value",0.824 (inactive)
same,normalized growth,"locus YHR013C, strain ard1, stronger effect = lower value",1.02 (inactive)
same,normalized growth,"locus YHR027C, strain rpn1, stronger effect = lower value",0.999 (inactive)
same,normalized growth,"locus YHR030C, strain SLT2, stronger effect = lower value",0.707 (active) and 1 (inactive)
same,normalized growth,"locus YHR079C, strain IRE1 (second series), stronger effect = lower value",0.996 (inactive)
same,normalized growth,"locus YHR079C, strain IRE1, stronger effect = lower value",0.969 (inactive)
same,normalized growth,"locus YHR094C, strain hxt1, stronger effect = lower value",0.985 (inactive)
same,normalized growth,"locus YHR129C, strain ARP1, stronger effect = lower value",0.728 (active)
same,normalized growth,"locus YHR142W, strain chs7, stronger effect = lower value",1.01 (inactive)
same,normalized growth,"locus YHR200W, strain rpn10, stronger effect = lower value",0.985 (inactive)
same,normalized growth,"locus YIL066C, strain RNR3, stronger effect = lower value",0.24 (active)
same,normalized growth,"locus YIL073C, strain SPO22, stronger effect = lower value",0.202 (active)
same,normalized growth,"locus YIL125W, strain kgd1, stronger effect = lower value",1.01 (inactive)
same,normalized growth,"locus YIR030C, strain dcg1, stronger effect = lower value",1.01 (inactive)
same,normalized growth,"locus YJL092W, strain hpr5, stronger effect = lower value",1.02 (inactive)
same,normalized growth,"locus YJL095W, strain BCK1 (second series), stronger effect = lower value",1.01 (inactive)
same,normalized growth,"locus YJL095W, strain BCK1, stronger effect = lower value",0.773 (active) and 0.995 (inactive)
same,normalized growth,"locus YJL115W, strain asf1, stronger effect = lower value",1.02 (inactive)
same,normalized growth,"locus YJL129C, strain trk1, stronger effect = lower value",1.02 (inactive)
same,normalized growth,"locus YJL134W, strain LCB3, stronger effect = lower value",0.938 (inactive)
same,normalized growth,"locus YJL154C, strain vps35, stronger effect = lower value",1.02 (inactive)
same,normalized growth,"locus YJL164C, strain tpk1, stronger effect = lower value",1 (inactive)
same,normalized growth,"locus YJL166W, strain qcr8, stronger effect = lower value",1.01 (inactive)
same,normalized growth,"locus YJL168C, strain set2, stronger effect = lower value",0.979 (inactive)
same,normalized growth,"locus YJL187C, strain SWE1 (second series), stronger effect = lower value",0.793 (active)
same,normalized growth,"locus YJR043C, strain POL32, stronger effect = lower value",0.398 (active)
same,normalized growth,"locus YJR066W, strain TOR1, stronger effect = lower value",0.97 (inactive)
same,normalized growth,"locus YJR075W, strain HOC1, stronger effect = lower value",1.01 (inactive)
